Rows were chosen to be rich in hits. Some 2.4% of all compounds tested hit in one or more screens of this group.
M1 antag: human CHRM1 antagonism | inhibition, % at 3 µM | AID 588852 | CHO-K1 hM1, Fluo-8 calcium fluorescence, ACh EC80 antagonist | P11229 | actives 1.3% (n = 360,000);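 active means percent inhibition above its own plate's cutoff, namely the mean of that plate's compound wells plus 3 SD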;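 further: peak over basal fluorescence ratio during 140 s after agonist addition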
Target sequence (P11229 whole entry, looked up): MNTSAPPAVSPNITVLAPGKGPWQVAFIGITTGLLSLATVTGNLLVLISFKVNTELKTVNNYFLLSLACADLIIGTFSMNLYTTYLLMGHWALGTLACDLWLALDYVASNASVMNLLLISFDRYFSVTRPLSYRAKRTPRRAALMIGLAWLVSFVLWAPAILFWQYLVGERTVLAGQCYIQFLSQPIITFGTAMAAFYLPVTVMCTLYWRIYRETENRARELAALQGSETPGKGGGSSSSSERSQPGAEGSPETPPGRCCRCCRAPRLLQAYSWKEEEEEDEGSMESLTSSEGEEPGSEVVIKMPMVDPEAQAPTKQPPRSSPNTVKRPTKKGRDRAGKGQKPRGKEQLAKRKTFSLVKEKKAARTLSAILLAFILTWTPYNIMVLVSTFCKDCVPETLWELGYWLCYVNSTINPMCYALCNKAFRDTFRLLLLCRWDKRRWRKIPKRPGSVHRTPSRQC
CHO-K1 Ca ag: nonselective activator or artifact in parental CHO-K1 cells | Fluo-8 calcium fluorescence; scaled to maximal ATP response, vehicle zero | activation, % at 3 µM | actives 0.48% (n = 360,000); in the data active means activation above about 15%;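 further: untransfected CHO-K1 host cells lacking M1 receptor as counterscreen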
CHRM1 PAM: potentiates human M1 receptor response to acetylcholine | CHO-K1 hM1, Fluo-8 calcium fluorescence, ACh EC20; 0% = ACh EC20, 100% = maximal ACh | activation, % at 3 µM | actives 0.088% (n = 360,000); in the data active means activation above about 19%, passing the limit was not always enough
M1 ag: human M1 muscarinic receptor agonism; P11229; CHO-K1 hM1, Fluo-8 calcium fluorescence, agonist mode; 0% DMSO, 100% acetylcholine EC100; activation, % at 3 µM; actives 0.33% (n = 360,000); AID 588814;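 active means activation above the run's mean compound activation plus 3 SD, cut at about 16% in these data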;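 further: peak over basal fluorescence ratio within a 140 s kinetic read after compound addition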
CHO-K1 Ca antag: counter-screen for M1 antagonists: effect in parental CHO-K1 cells; actives 0.6% (n = 360,000); ATP-induced calcium, Fluo-8 fluorescence; AID 602250; inhibition, % at 3 µM;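 active means inhibition above a per-plate cutoff, the plate's mean sample inhibition plus 3 SD, cut at about 24% in these data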
CHO-K1 Ca PAM: nonselective activator or artifact in parental CHO-K1 calcium assay; ATP EC20, Fluo-8 calcium fluorescence; 0% at ATP EC20, 100% at ATP max; activation, % at 3 µM; actives 0.02% (n = 360,000); AID 602247;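 active means activation above the run cutoff, the mean activation of all test compounds plus 3 SD, cut at about 40% in these data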;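 further: peak over basal fluorescence ratio in a 140 s read after ATP addition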
Hits are given with their value; i = inactive; nt = not tested or not shown.

SMILES	M1 antag	CHO-K1 Ca ag	CHRM1 PAM	M1 ag	CHO-K1 Ca antag	CHO-K1 Ca PAM
CCn1cc(S(=O)(=O)CC(=O)Nc2cccc(C)c2)c2ccccc21	i	i	i	i	i	i
CC(=O)Nc1ccc(NC(=O)COC(=O)c2c3c(nc4ccccc24)CCN(Cc2ccccc2)C3)cc1	45	i	i	i	i	i
O=C(N/N=C/c1ccccc1C(=O)O)C(=O)N1CCCCC1	i	19	i	i	i	i
COc1cccc(-c2nc3sc4c(c3c(=O)[nH]2)CCCCC4)c1	i	i	i	i	i	i
CCCC1C(=O)Nc2ccccc2N1C(=O)c1cccc(C)c1 (stereo not drawn)	68	i	i	i	i	i
Cc1ccccc1CN1CCC(CNC(=O)C2CCCN(c3ncnc4c3nc3n4CCCCC3)C2)CC1 (stereo not drawn)	101.5	i	i	i	i	i
COC(=O)c1cc(CSc2nc3ccccc3c(=O)n2C)oc1C	67	i	i	i	i	i
O=C(C1CCN(S(=O)(=O)c2cccc3nsnc23)CC1)N1CC=C(c2ccccc2)CC1	i	i	i	i	i	i
S=C1N(c2ccccc2)C(c2ccc(Br)cc2)N2CCCN12 (stereo not drawn)	100	i	i	i	i	i
O=C(O)c1c(-c2ccccc2)c2oc3ccccc3c2[nH]c1=O	i	i	i	i	29	i
OCCN1CCN(CC/C=C2/c3ccccc3CSc3ccccc32)CC1	i	i	i	i	i	i
CCOC(=O)C1CCCN(C(=O)c2ccc(S(=O)(=O)N3CCOCC3)cc2)C1 (stereo not drawn)	i	i	i	i	i	i
Cc1nc(Cl)c(N=Cc2cccc([N+](=O)[O-])c2)c(Cl)n1	i	i	i	i	i	i
C[N+]1(CCCCSc2ccc(O)cc2)CCCCC1	i	i	i	i	i	i
OCCNCc1cc(Br)ccc1OCc1ccc(Cl)cc1	i	i	i	23.3	i	i
COc1ccc(S(=O)(=O)N(C)C[C@@H]2OCc3cnnn3CCCC(=O)N([C@@H](C)CO)C[C@@H]2C)cc1	i	i	28	i	i	i
Cc1cc(C)c(C)c(S(=O)(=O)N2CCC(C(=O)NCCCN3CCOCC3)CC2)c1C	i	i	i	i	i	i
CC(C)CC(=O)Nc1nnc(S(=O)(=O)N2CCc3ccccc32)s1	i	i	i	i	29	i
CCOc1ccc(OCc2ccc(C(=O)N3N=C(C(F)F)CC3(O)C(F)F)o2)cc1 (stereo not drawn)	i	i	i	i	i	i
O=c1c2ccccc2nc(SCc2cccc(F)c2)n1-c1cccc(S(=O)(=O)N2CCCC2)c1	i	i	i	i	27	i
CC(NC(=O)COc1ccc(S(=O)(=O)N2CCCC2)cc1)c1ccccc1 (stereo not drawn)	i	i	i	i	i	i
CC(=O)c1ccc(OCc2cc(C(=O)N3CCCCC3c3cccnc3)no2)cc1 (stereo not drawn)	i	15.8	i	i	i	i
COc1ccc(CC(=O)Nc2cccc(-c3nnc(-c4cccc(C)c4)o3)c2)cc1OC	38.1	i	i	i	i	i
CCOc1ccc(NC(=O)c2ccc3[nH]c(=O)c(=O)[nH]c3c2)cc1	i	i	i	i	i	i
COCC(C)NC(=O)CSc1nc2ccccc2c(=O)n1CCc1ccc(S(N)(=O)=O)cc1 (stereo not drawn)	30	i	i	i	i	i
SMILES	M1 antag	CHO-K1 Ca ag	CHRM1 PAM	M1 ag	CHO-K1 Ca antag	CHO-K1 Ca PAM
CCCCN(C)C(=O)c1ccc(Nc2nc(C(N)Cc3ccc(C(F)(F)F)cc3)cs2)nc1 (stereo not drawn)	i	i	i	i	i	i
CCCC[C@@H]1Cc2[nH][nH]c(=O)c2[C@H](c2ccc(C(C)C)cc2)O1	nt	i	nt	nt	i	i
CCOC(=O)CSc1nc2c(sc(=S)n2-c2ccccc2OC)c(=O)n1Cc1ccco1	i	i	i	i	28.5	i
Cn1cccc1/C=N/n1c(-c2ccco2)n[nH]c1=S	i	i	i	i	i	i
COc1ccc(C2CC(=O)Oc3cc(C)cc(C)c32)cc1 (stereo not drawn)	i	i	i	i	i	i
COc1ccccc1C(=O)NCCC(=O)NC1CCCC(C)C1C (stereo not drawn)	i	i	i	i	i	i
Cc1ccc(S(=O)(=O)N2C[C@H]3C(=O)C[C@@H](c4ccccc4F)N(S(=O)(=O)c4ccc(C)cc4)[C@H]3C[C@H]2c2ccccc2F)cc1	i	i	i	i	29.4	i
CNCC/C=C1/c2ccccc2CSc2ccccc21	95.0	i	i	i	i	i
